# In PubChem BioAssay (NCATS):
# Results filed as inconclusive are left out. Calls of active or inactive are those of the source. Unless noted, the call rests on the fitted dose curve; in most records, active means well fitted curve in the direction sought with a large enough effect; inconclusive means small, poorly fitted or top-dose-only effect, or another doubt; inactive means no such curve, though single readings can be large; an effect the other way counts as inactive or inconclusive.
# Experiments:
# [1] = molecular target: Lysosomal acid glucosylceramidase (Homo sapiens) (UniProt P04062); assay: Glucocerebrosidase-p2 (AID 348; in the data active means potency below about 10 µM; further: potency means the concentration at half of the fitted maximal effect); settings: purified GBA, blue fluorogenic substrate, 40 min
# Lysosomal acid glucosylceramidase (Homo sapiens), sequence (P04062 whole entry, looked up): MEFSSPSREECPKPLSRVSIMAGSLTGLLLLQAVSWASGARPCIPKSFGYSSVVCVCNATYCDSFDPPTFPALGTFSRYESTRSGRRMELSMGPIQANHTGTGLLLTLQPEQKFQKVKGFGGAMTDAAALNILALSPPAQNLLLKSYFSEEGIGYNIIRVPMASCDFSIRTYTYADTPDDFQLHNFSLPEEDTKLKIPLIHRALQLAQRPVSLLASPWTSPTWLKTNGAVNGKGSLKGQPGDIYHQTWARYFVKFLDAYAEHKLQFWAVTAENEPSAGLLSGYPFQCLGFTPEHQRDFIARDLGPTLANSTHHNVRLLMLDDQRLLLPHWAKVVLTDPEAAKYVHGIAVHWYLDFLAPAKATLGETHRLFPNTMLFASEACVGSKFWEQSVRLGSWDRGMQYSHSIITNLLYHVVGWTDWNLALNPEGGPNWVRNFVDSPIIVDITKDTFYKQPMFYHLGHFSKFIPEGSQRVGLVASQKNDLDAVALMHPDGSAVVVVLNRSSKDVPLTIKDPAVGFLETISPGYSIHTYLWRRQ
# Procedure, shortened: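 Normal human glucocerebrosidase (0.2 nM) with blue fluorogenic substrate (80 uM final) in citrate/phosphate pH 5.9 with 10mM sodium taurocholate, 0.01% tween-20; 40 min RT, NaOH/glycine stop; fluorescence Ex 365/Em 440; AC50 from a titration from 0.6 nM upwards.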
# [2] = AP1 Signaling Pathway (AID 357; active means well fitted curve in either direction with a large enough effect, not every such curve was filed as active;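 further: ME-180 reporter cells stimulated with EGF at its EC50 level; on the % scale 0 is the no-effect control and ±100 the full control effect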); settings: ME-180 AP-1-bla reporter, EGF-induced, beta-lactamase ratio, 5 h; at 7.69 µM (top of the series) unless noted
# Procedure, shortened: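 AP-1-bla ME-180 cells, Opti-MEM + 0.5% dialyzed FBS, plated overnight 37 °C. Cpd titration + EC50 EGF, 5 h 37 °C. CCF4 2.5 h RT; ex 405, em 460/530 ratio → %activity, AC50.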
# [3] = NFAT Signaling Pathway (AID 444; active means well fitted curve in either direction with a large enough effect, not every such curve was filed as active;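 further: carbachol stimulus at about its EC50 of 1 µM final; on the % scale 0 is the no-effect control and ±100 the full control effect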); settings: Jurkat NFAT-bla M1, carbachol, beta-lactamase ratio, 5 h; at 7.69 µM (top of the series) unless noted
# Procedure, shortened: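 Jurkat cells with NFAT-driven β-lactamase reporter and co-expressed M1 receptor, stimulated with carbachol (final 1 uM, ~EC50), compound titration, 5 h at 37 °C. CCF4 loaded 1 h at RT; 460/530 nm ratio gave %activity and AC50.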
# [4] = Stat Signaling Pathway (AID 446; active means well fitted curve in either direction with a large enough effect, not every such curve was filed as active;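 further: ME-180 cervical cancer cells given 40 pM IL-6 alongside compound; SIE-controlled beta-lactamase reporter measured as 460/530 nm FRET emission ratio; on the % scale 0 is the no-effect control and ±100 the full control effect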); settings: ME-180 SIE beta-lactamase reporter, IL-6 stimulated, 5 h; at 7.69 µM (top of the series) unless noted
# Procedure, shortened: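 Compound effects on IL-6-induced STAT reporter activity were measured in ME-180 cells. After overnight culture, cells were co-treated with 40 pM IL-6 for 5 hrs before beta-lactamase substrate loading at room temperature.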
# [5] = molecular target: Glucocorticoid receptor (Homo sapiens) (UniProt P04150); assay: GR-EFC Redistribution (AID 451; calls by dose curve; further: potency means the concentration at half of the fitted maximal effect); settings: CHO-K1 GR-EFC translocation, beta-gal luminescence, 2 h
# Glucocorticoid receptor (Homo sapiens), sequence (P04150 whole entry, looked up, the tested form may be a part): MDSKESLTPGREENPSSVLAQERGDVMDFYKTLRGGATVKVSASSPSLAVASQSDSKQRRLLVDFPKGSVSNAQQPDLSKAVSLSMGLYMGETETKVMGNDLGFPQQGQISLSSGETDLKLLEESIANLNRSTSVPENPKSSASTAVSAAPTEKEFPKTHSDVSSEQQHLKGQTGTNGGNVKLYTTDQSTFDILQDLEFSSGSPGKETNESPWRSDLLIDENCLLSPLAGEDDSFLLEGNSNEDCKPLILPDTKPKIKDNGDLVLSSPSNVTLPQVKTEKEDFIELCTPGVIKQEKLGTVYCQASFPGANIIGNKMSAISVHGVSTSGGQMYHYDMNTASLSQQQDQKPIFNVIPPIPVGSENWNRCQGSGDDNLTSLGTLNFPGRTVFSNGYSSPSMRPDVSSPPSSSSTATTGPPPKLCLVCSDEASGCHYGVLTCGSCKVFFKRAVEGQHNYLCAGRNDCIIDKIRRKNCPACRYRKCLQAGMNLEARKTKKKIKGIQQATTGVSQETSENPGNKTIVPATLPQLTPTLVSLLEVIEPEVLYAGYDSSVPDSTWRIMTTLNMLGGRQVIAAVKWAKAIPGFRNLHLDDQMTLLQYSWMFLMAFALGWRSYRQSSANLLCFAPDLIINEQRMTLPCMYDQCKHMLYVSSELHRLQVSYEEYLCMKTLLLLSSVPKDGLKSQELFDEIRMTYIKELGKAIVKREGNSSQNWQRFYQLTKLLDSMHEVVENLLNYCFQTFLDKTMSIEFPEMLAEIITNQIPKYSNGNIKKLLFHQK
# Procedure, shortened: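 CHO-K1 cells expressing nuclear EA and GR-ED fragments of b-gal; compounds titrated up to 46 uM final, 2 h at 37 C. GR nuclear translocation read as complemented b-gal luminescence after 1 h RT detection.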
# [6] = molecular target: Mitogen-activated protein kinase 10 (Mus musculus) (UniProt Q61831); assay: JNK3 AlphaScreen Assay (AID 530; active means well fitted curve in either direction with a large enough effect, not every such curve was filed as active;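 further: kinase came from lysate of stimulated human HepG2 cells; signal reports phosphorylation of biotinylated GST-cJun 1-79 at Ser73 with 10 µM ATP; on the % scale 0 is the no-effect control and ±100 the full control effect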); settings: JNK3 lysate, c-Jun phosphorylation; series mostly up to 57.1 µM
# Procedure, shortened: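 HepG2 lysate (IL-1b/TNFa pre-activated) + biotin-GST-cJun 1-79 + anti-pSer73 cJun; cpd titration, 15 min RT; ATP 10 uM start; Tris pH 7.6, MgCl2, DTT, vanadate; beads in EDTA buffer; AlphaScreen.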
# [7] = molecular target: 3',5'-cyclic-AMP phosphodiesterase 4B (Homo sapiens) (UniProt Q07343); assay: qHTS Assay for Inhibitors of PDE-IV (AID 607; active means well fitted activation curve with a large enough effect in the main read-out, with a control signal flat, not every such curve was filed as active; further: % of control where 0% means no effect); settings: HEK293 ACTOne CNG channel cells, membrane potential fluorescence; series mostly up to 22.9 µM
# 3',5'-cyclic-AMP phosphodiesterase 4B (Homo sapiens), sequence (Q07343 whole entry, looked up): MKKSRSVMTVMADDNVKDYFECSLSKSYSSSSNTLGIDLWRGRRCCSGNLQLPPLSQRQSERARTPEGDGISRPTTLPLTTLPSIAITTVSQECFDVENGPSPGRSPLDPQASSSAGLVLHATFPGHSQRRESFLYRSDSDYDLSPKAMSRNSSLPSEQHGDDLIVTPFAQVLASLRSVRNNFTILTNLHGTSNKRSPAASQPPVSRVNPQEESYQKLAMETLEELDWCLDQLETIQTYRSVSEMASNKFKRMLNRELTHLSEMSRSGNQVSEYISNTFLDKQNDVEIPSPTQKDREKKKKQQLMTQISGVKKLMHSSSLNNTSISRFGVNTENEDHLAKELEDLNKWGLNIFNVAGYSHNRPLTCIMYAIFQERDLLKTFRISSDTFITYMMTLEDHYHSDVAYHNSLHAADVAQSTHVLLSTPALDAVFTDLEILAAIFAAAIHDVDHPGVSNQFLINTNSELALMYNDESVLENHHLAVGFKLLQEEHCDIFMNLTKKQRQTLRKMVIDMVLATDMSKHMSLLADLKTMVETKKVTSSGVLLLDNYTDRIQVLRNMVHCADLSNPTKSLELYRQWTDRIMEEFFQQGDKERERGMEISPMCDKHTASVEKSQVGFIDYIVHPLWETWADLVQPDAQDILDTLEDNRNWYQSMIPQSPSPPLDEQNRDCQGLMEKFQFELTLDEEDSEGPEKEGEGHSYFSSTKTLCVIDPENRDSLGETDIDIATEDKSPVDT
# Procedure, shortened: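 ACTOne HEK293 cells carry a modified cAMP-gated CNG channel and express endogenous PDE4; plated 1000 cells/well, compounds up to 22.9 uM final. Membrane-potential dye fluorescence (ex 535/em 590) was read; parental cells received 10 uM forskolin + 100 uM RO 20-1724.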
# [8] = molecular target: Cytochrome P450 3A4 (Homo sapiens) (UniProt P08684); assay: qHTS Assay for Activators of Cytochrome P450 3A4 (AID 885); settings: recombinant CYP3A4, Luciferin-PPXE luminescence, 60 min; series mostly up to 57.1 µM; further: nearly all actives have a fitted effect of over 65% in size
# Cytochrome P450 3A4 (Homo sapiens), sequence (P08684 whole entry, looked up): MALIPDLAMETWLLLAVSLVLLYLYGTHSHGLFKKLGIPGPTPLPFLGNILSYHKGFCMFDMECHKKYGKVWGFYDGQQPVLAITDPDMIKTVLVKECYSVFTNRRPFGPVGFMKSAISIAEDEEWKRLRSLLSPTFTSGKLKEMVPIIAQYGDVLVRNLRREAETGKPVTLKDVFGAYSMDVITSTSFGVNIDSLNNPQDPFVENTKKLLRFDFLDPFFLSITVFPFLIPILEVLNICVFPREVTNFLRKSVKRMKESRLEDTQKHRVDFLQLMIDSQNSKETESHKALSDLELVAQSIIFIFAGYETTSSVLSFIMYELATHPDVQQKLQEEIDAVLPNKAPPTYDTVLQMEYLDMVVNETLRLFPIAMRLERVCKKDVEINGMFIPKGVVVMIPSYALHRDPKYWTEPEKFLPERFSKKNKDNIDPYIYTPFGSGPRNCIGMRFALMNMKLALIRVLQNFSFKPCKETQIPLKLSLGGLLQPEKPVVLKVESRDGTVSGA
# Procedure, shortened: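 CYP3A4 activity: Luciferin-PPXE O-dealkylation, 25uM substrate, 200mM KPO4, RT throughout. Read-out is luciferase luminescence; higher values reflect activation.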
# [9] = qHTS Assay for Lipid Storage Modulators (AID 1519; calls by dose curve); settings: Drosophila S3 cells, BODIPY lipid droplet/cell ratio, laser cytometry, cells loaded with oleic acid; for activity change, negative = inhibition: at 57.5 µM (top of the series)
# Procedure, shortened: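 Cells seeded at 5,000 per well were treated with compounds over a concentration series and loaded with oleic acid (400 uM, as added). Lipid droplet fluorescence (488 nm excitation, 500-530 nm channel) was read by laser-scanning cytometry and normalized to 20 uM Triacsin C.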
# [10] = Primary qHTS for small molecule stabilizers of the endoplasmic reticulum resident proteome: Secreted ER Calcium Modulated Protein (SERCaMP) assay (AID 1508630); settings: SH-SY5Y GLuc-SERCaMP (Gaussia luciferase released on ER calcium loss) secretion, thapsigargin, luminescence; series mostly up to 38.4 µM; further: on the % scale 0 is the no-effect control and ±100 the full control effect
# Procedure, shortened: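 The SH-SY5Y reporter protocol was run at 3 concentrations up to 38.3 uM (primary) or 11 concentrations (follow-up): 16 h compound, 100 nM thapsigargin for 4 h, then extracellular luciferase luminescence.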
# [11] = molecular target: Cytochrome P450 1A2 (Homo sapiens) (UniProt P05177); assay: p450-cyp1a2 (AID 410; calls by dose curve; further: potency means the concentration at half of the fitted maximal effect); settings: recombinant CYP1A2, luciferin-ME demethylation, luminescence; series mostly up to 57 µM
# Cytochrome P450 1A2 (Homo sapiens), sequence (P05177 whole entry, looked up): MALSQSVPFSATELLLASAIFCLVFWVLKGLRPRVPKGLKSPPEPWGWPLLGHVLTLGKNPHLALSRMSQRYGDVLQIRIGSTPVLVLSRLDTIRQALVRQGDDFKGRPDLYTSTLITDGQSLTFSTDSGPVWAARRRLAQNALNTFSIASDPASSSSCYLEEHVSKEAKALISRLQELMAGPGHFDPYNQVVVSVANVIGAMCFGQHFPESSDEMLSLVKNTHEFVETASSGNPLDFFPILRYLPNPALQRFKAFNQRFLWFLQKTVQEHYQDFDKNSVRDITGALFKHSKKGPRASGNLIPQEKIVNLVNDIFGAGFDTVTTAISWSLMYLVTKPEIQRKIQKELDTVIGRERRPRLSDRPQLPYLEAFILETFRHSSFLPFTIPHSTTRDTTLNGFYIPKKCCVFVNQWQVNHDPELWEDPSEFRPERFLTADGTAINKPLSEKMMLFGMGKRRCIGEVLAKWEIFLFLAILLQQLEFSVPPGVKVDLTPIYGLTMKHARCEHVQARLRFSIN
# Procedure, shortened: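 Read-out is luminescence from luciferin produced by CYP1A2 demethylation of Luciferin-ME (100uM, at Km). Detection reagent stopped the 60 min NADPH-dependent reaction; signals were normalized to 57 uM furafylline.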
# [12] = molecular target: Glucocorticoid receptor (Homo sapiens) (UniProt P04150); assay: GR-GFP Redistribution (AID 450;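 active means compounds whose dose series gives a full or clear partial fitted curve of increased nuclear translocation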; further: potency means the concentration at half of the fitted maximal effect); settings: U2OS GR-GFP nuclear translocation, laser cytometry, 2 h
# [13] = molecular target: Cytochrome P450 2C9 (Homo sapiens) (UniProt P11712); assay: qHTS Assay for Inhibitors and Substrates of Cytochrome P450 2C9 (AID 883); settings: recombinant CYP2C9, luciferin-H luminescence, 60 min; series mostly up to 57.1 µM; further: nearly all actives have a fitted effect of over 60% in size; further: potency means the concentration at half of the fitted maximal effect
# Cytochrome P450 2C9 (Homo sapiens), sequence (P11712 whole entry, looked up): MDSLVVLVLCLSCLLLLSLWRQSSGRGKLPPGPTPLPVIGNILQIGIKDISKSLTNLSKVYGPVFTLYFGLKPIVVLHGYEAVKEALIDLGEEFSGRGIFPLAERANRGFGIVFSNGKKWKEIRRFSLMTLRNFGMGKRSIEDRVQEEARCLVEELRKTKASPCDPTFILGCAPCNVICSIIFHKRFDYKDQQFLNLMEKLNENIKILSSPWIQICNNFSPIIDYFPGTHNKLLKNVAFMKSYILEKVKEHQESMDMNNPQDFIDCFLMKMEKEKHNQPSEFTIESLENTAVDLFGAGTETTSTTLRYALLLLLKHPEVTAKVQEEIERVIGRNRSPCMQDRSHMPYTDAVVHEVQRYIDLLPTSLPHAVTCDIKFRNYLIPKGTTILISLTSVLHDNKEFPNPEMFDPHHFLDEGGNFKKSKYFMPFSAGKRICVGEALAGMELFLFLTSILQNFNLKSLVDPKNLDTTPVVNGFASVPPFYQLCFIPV
# Procedure, shortened: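 Human CYP2C9 (10nM) with Luciferin-H at 100uM (its KM) in 25mM KPO4; compound preincubated 10 min at 37C, then NADPH regeneration for 60 min at 37C. Luciferin read by luminescence after detection reagent; normalized to 57uM sulphaphenazole as full inhibition.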
# [14] = molecular target: Cytochrome P450 2C19 (Homo sapiens) (UniProt P33261); assay: qHTS Assay for Inhibitors and Substrates of Cytochrome P450 2C19 (AID 899); settings: recombinant CYP2C19, luciferin-H EGE luminescence; series mostly up to 57.1 µM; further: nearly all actives have a fitted effect of over 60% in size; further: potency means the concentration at half of the fitted maximal effect
# Cytochrome P450 2C19 (Homo sapiens), sequence (P33261 whole entry, looked up): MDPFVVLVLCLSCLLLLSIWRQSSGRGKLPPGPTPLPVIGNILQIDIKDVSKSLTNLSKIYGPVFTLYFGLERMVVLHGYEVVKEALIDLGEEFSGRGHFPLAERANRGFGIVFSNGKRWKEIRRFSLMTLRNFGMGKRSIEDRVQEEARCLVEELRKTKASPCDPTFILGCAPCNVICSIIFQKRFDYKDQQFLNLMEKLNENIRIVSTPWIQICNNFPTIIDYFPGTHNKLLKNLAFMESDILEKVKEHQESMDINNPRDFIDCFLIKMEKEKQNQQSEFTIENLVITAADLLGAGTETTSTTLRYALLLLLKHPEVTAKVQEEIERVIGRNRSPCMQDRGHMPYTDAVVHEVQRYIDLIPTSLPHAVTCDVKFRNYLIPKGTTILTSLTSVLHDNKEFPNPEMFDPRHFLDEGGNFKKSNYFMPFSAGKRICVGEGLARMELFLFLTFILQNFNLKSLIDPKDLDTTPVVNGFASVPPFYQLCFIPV
# Procedure, shortened: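 5 nM human CYP2C19 with 10uM Luciferin-H EGE (at KM) in 50mM KPO4, compound preincubated 10 min at 37C, then NADPH regeneration for 60 min at 37C. Luciferin read by luminescence after detection reagent; normalized to 57uM ketoconazole as full inhibition.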
# [15] = molecular target: Cytochrome P450 3A4 (Homo sapiens) (UniProt P08684); assay: qHTS Assay for Inhibitors and Substrates of Cytochrome P450 3A4 (AID 884); settings: recombinant CYP3A4, Luciferin-PPXE luminescence; series mostly up to 57.1 µM; further: potency means the concentration at half of the fitted maximal effect; nearly all actives have a fitted effect of over 50% in size
# Procedure, shortened: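 Luminescent readout of luciferin produced by CYP3A4 (20 nM) dealkylation of Luciferin-PPXE, 25 uM (its KM). NADPH-driven reaction ran 60 min at RT after 10 min compound preincubation; data scaled to 57 uM ketoconazole as 100% inhibition.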
# [16] = Confirmation and Secondary Assay for Modulators of Hemoglobin Beta Chain Splicing at IVS2 654 locus (AID 910); settings: HeLa EGFP-654 splicing reporter, GFP fluorescence, 48 h; series mostly up to 38.3 µM;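 further: HeLa cells stably carrying EGFP split by mutant beta-globin IVS2-654 intron; % of control where 0% means no effect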
# Procedure, shortened: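 HeLa cells stably expressing EGFP interrupted by β-globin IVS2-654 intron, seeded overnight in Opti-MEM/2% FCS, then treated 2 days at 37 °C. Restored splicing read as total peak GFP intensity per well by laser scanning cytometry (488 nm excitation, 500–520 nm emission); 500 nM antisense PNA as control.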
# [17] = molecular target: Ubiquitin carboxyl-terminal hydrolase 1 (Homo sapiens) (UniProt O94782); assay: Inhibitors of USP1/UAF1: Pilot qHTS (AID 504865); settings: purified USP1/UAF1, Ub-rhodamine cleavage fluorescence; series mostly up to 54.9 µM;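 further: rhodamine fluorescence freed from ubiquitin-rhodamine substrate followed over time; top concentration of the series differs between compounds; on the % scale 0 is the no-effect control and ±100 the full control effect; nearly all actives have a fitted effect of over 35% in size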
# Procedure, shortened: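 In 50mM HEPES pH 7.8 containing 0.5mM EDTA, 1mM TCEP, 0.1 mg/ml BSA and 0.01% Tween-20, 1nM USP1/UAF1 is exposed to compound for 15 min, then Ub-Rho (150nM final) is added and fluorescence is read over time.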
# [18] = molecular target: Cytochrome P450 2D6 (Homo sapiens) (UniProt P10635); assay: qHTS Assay for Inhibitors and Substrates of Cytochrome P450 2D6 (AID 891); settings: recombinant CYP2D6, luciferin-ME EGE luminescence; series mostly up to 57.1 µM; further: potency means the concentration at half of the fitted maximal effect; nearly all actives have a fitted effect of over 60% in size
# Cytochrome P450 2D6 (Homo sapiens), sequence (P10635 whole entry, looked up): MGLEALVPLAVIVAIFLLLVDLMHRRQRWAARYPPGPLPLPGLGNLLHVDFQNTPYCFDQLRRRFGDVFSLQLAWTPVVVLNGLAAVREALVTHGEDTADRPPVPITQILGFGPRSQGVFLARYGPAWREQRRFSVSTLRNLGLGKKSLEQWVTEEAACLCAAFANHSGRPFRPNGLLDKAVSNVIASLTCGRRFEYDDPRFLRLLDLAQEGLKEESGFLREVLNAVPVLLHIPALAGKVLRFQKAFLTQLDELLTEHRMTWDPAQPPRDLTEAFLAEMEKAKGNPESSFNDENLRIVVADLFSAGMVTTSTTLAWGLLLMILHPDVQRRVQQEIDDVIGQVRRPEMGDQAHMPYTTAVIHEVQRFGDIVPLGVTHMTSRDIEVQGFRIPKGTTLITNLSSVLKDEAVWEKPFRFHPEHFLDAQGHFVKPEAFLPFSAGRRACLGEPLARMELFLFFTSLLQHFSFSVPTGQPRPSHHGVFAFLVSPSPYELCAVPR
# Procedure, shortened: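 Luminescent read-out of luciferin formed by 5 nM human CYP2D6 demethylating 30 uM Luciferin-ME EGE (Km level) over 60 min at room temperature after NADPH regeneration addition. Data normalized to full inhibition by 1.43 uM quinidine.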
# [19] = qHTS Assay for Identification of Small Molecule Agonists for Hypoxia Response Element Signaling Pathway (AID 914; active means well fitted activation curve with a large enough effect in the signal ratio, with a control signal flat, not every such curve was filed as active; the % refers to the signal ratio; further: % of control where 0% means no effect); settings: ME-180 (cervical carcinoma) HRE-bla reporter, beta-lactamase ratio, CoCl2, 17 h; activation: stronger effect = higher value
# Procedure, shortened: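 HRE-bla ME-180 cells with beta-lactamase reporter under hypoxia response element, compounds with EC50 CoCl2 for 17 hours at 37 C. CCF4 substrate, 460nm/530nm emission ratio gave %Activity; AC50 from titration series.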
# [20] = Confirmation and Secondary Assay for Modulators of Hemoglobin Beta Chain Splicing at IVS2 705 locus (AID 930); settings: HeLa EGFP-705 splicing reporter, GFP fluorescence, 48 h; series mostly up to 38.3 µM;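 further: HeLa cells stably expressing the EGFP-705 splicing reporter; GFP fluorescence per well restored by corrected splicing of the IVS2-705 intron in EGFP; % of control where 0% means no effect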
# Procedure, shortened: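 HeLa cells stably carrying EGFP interrupted by mutant beta-globin intron 2 (IVS2-705) treated 2 days at 37C with compound; 500 nM antisense PNA as control. Correct splicing read as total peak GFP intensity per well by laser-scanning cytometry.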
# [21] = measured here: cell count channel max response
# [22] = measured here: lipid channel max response
compound,measurement,setting,value
CC(C)NC(=O)N1CCCC2(CCN(C(=O)c3ccncc3)CC2)C1,Potency,[1],> 11.4 µM (inactive)
same,"activity change, negative = inhibition",[2],-8.19% (inactive)
same,"activity change, negative = inhibition",[3],8.27% (inactive)
same,"activity, negative = inhibition",[4],-5.11% (inactive)
same,Potency,[5],> 46 µM (inactive)
same,outcome,[6],inactive
same,Potency,[7],inactive
same,Potency,[8],inactive
same,"activity change, negative = inhibition",[9],3.7% (inactive)
same,max response,[9]; [21],13.8%
same,max response,[9]; [22],22%
same,Potency,[10],inactive
O=C(Nc1ccccc1)N1CC2(CCN(C(=O)c3cccc(F)c3)CC2)C1,Potency,[1],> 11.4 µM (inactive)
same,"activity change, negative = inhibition",[2],13.2% (inactive)
same,"activity change, negative = inhibition",[3],14.3% (inactive)
same,"activity, negative = inhibition",[4],0.524% (inactive)
same,Potency,[5],> 46 µM (inactive)
same,outcome,[6],inactive
same,Potency,[7],inactive
same,"activity change, negative = inhibition",[9],5.53% (inactive)
same,max response,[9]; [21],9.88%
same,max response,[9]; [22],20.2%
same,Potency,[10],inactive
O=c1c(-c2ccc(F)cc2)nc2cnc(N3CCOCC3)nc2n1C[C@H]1CCCO1,"activity change, negative = inhibition",[2],9.7% (inactive)
same,Potency,[11],1.58 µM (active)
same,"activity change, negative = inhibition",[3],1.18% (inactive)
same,"activity, negative = inhibition",[4],29.2% (inactive)
same,Potency,[12],> 9.22 µM (inactive)
same,Potency,[5],> 46 µM (inactive)
same,outcome,[6],inactive
same,Potency,[7],inactive
same,Potency,[13],inactive
same,Potency,[14],inactive
same,"activity change, negative = inhibition",[9],-21.9% (inactive)
same,max response,[9]; [21],16.8%
same,max response,[9]; [22],-2.6%
same,Potency,[10],inactive
COc1ccc2[nH]cc(CCNc3ncncc3-c3ccc(N(C)C)cc3)c2c1,"activity change, negative = inhibition",[2],-27.6% (inactive)
same,Potency,[11],0.251 µM (active)
same,"activity change, negative = inhibition",[3],4.01% (inactive)
same,"activity, negative = inhibition",[4],-7.73% (inactive)
same,Potency,[12],> 46 µM (inactive)
same,Potency,[5],> 46 µM (inactive)
same,Potency,[13],0.501 µM (active)
same,Potency,[15],0.501 µM (active)
same,Potency,[8],inactive
same,Potency,[14],1.58 µM (active)
same,outcome,[16],inactive
same,"activity change, negative = inhibition",[9],5.88% (inactive)
same,max response,[9]; [21],5.01%
same,max response,[9]; [22],11%
same,Potency,[17],inactive
same,Potency,[10],inactive
Cc1cccc(CNc2ncncc2-c2ccc3c(c2)OCO3)c1,Potency,[1],> 11.4 µM (inactive)
same,"activity change, negative = inhibition",[2],-0.728% (inactive)
same,"activity change, negative = inhibition",[3],-2.79% (inactive)
same,"activity, negative = inhibition",[4],-19.6% (inactive)
same,Potency,[12],> 46 µM (inactive)
same,Potency,[5],> 46 µM (inactive)
same,outcome,[6],inactive
same,Potency,[15],0.251 µM (active)
same,Potency,[8],inactive
same,Potency,[18],6.31 µM (active)
same,outcome,[16],inactive
same,activation,[19],-16.9% (inactive)
same,outcome,[20],inactive
same,"activity change, negative = inhibition",[9],12.7% (inactive)
same,max response,[9]; [21],7.25%
same,max response,[9]; [22],23.1%
same,Potency,[10],inactive
CN(C)c1ccc(-c2nc(N(C)Cc3ccco3)c3ccccc3n2)cc1,Potency,[1],6.72 µM (active)
same,"activity change, negative = inhibition",[2],25.1% (inactive)
same,Potency,[11],0.631 µM (active)
same,"activity, negative = inhibition",[4],26.1% (inactive)
same,Potency,[12],> 46 µM (inactive)
same,Potency,[5],> 46 µM (inactive)
same,outcome,[6],inactive
same,Potency,[7],inactive
same,"activity change, negative = inhibition",[13],33.8% [at 2.29 µM] (inactive)
same,Potency,[8],inactive
same,outcome,[16],inactive
same,"activity change, negative = inhibition",[9],10.8% (inactive)
same,max response,[9]; [21],0.88%
same,max response,[9]; [22],11.3%
same,Potency,[10],inactive
